In PubChem BioAssay AID1159580 (chemical genetic matrix, 2015):
“And” between values parts separate entries of the source, which are not always exact repeats. Equal values may be shown once. Screen size: about 5,500 compounds; about 2,000 (36%) were called active. Inconclusive results (about 18%) are left out. No stated cut-off is given here; in the data, active means normalized growth mostly below about 0.91 (no sharp cut-off); inconclusive means no clear call, values can overlap the other calls; inactive means mostly above about 0.92. This is one part of the list.

Assay: chemical genetic growth profiling, strain panel (AID 1159580);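 further: tested at 20 µM; growth read once vehicle control cultures reached saturation at 30 °C; 1 = growth at the plate median or of vehicle wells; lower values mean less growth of the strain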
Details: S. cerevisiae deletion strains, growth OD

Measured: normalized growth

COC(=O)NC(=S)Nc1ccccc1NC(=S)NC(=O)OC
active: locus YDR392W, strain spt3, active compounds read low 0.724 | locus YER155C, strain BEM2 (second series), active compounds read low 0.753
inactive: locus YAL013W, strain DEP1, active compounds read low 1 | locus YAL021C, strain ccr4, active compounds read low 0.92 | locus YAL026C, strain drs2, active compounds read low 0.975 | locus YAL030W, strain snc1, active compounds read low 0.986 | locus YBL061C, strain skt5, active compounds read low 0.99 | locus YBR009C, strain hhf1, active compounds read low 0.973 | locus YBR021W, strain FUR4, active compounds read low 1.02 | locus YBR023C, strain chs3, active compounds read low 0.966 | locus YBR171W, strain sec66, active compounds read low 0.974 | locus YBR229C, strain ROT2, active compounds read low 1 | locus YBR231C, strain swc5, active compounds read low 1 | locus YBR279W, strain paf1, active compounds read low 0.983 | locus YCL011C, strain gbp2, active compounds read low 0.978 | locus YCL016C, strain dcc1, active compounds read low 0.974 | locus YCL029C, strain bik1, active compounds read low 1.03 | locus YCL069W, strain vba3, active compounds read low 0.978 | locus YCR088W, strain abp1, active compounds read low 0.975 | locus YDL005C, strain med2, active compounds read low 0.963 | locus YDL035C, strain GPR1, active compounds read low 0.992 | locus YDL040C, strain nat1, active compounds read low 0.973 | locus YDL074C, strain BRE1, active compounds read low 1.03 | locus YDL101C, strain DUN1, active compounds read low 1.02 | locus YDL134C, strain PPH21, active compounds read low 1 | locus YDL185W, strain tfp1, active compounds read low 1 | locus YDL192W, strain arf1, active compounds read low 1.01 | locus YDR001C, strain nth1, active compounds read low 0.976 | locus YDR069C, strain doa4, active compounds read low 0.909 | locus YDR101C, strain arx1, active compounds read low 1.01 | locus YDR137W, strain rgp1, active compounds read low 0.945 | locus YDR150W, strain NUM1, active compounds read low 0.996 | locus YDR159W, strain sac3, active compounds read low 0.969 | locus YDR162C, strain NBP2, active compounds read low 1.01 | locus YDR195W, strain ref2 1.04 | locus YDR297W, strain sur2, active compounds read low 0.984 | locus YDR318W, strain mcm21, active compounds read low 1.02 | locus YDR334W, strain swr1, active compounds read low 0.972 | locus YDR335W, strain msn5, active compounds read low 0.97 | locus YDR388W, active compounds read low 1.02 | locus YDR502C, strain sam2, active compounds read low 0.993 | locus YEL003W, strain gim4, active compounds read low 0.959 | locus YEL037C, strain rad23, active compounds read low 0.973 | locus YEL061C, strain CIN8 (second series), active compounds read low 0.979 | locus YEL061C, strain CIN8, active compounds read low 0.996 | locus YER015W, strain faa2, active compounds read low 0.981 | locus YER016W, strain bim1, active compounds read low 0.963 | locus YER110C, active compounds read low 1.02 | locus YER111C, strain swi4, active compounds read low 0.958 | locus YER155C, strain BEM2, active compounds read low 1.01 | locus YER167W, strain BCK2, active compounds read low 0.977 | locus YFR010W, strain ubp6, active compounds read low 0.984 | locus YGL078C, strain dbp3, active compounds read low 0.982 | locus YGL086W, strain mad1, active compounds read low 0.997 | locus YGL167C, strain pmr1, active compounds read low 0.976 | locus YGL173C, strain kem1, active compounds read low 0.985 | locus YGL227W, strain vid30, active compounds read low 0.977 | locus YGL240W, strain doc1, active compounds read low 0.972 | locus YGL248W, strain PDE1, active compounds read low 1.01 | locus YGL253W, strain hxk2, active compounds read low 1 | locus YGR078C, strain PAC10, active compounds read low 0.996 | locus YGR135W, strain pre9, active compounds read low 1 | locus YGR229C, strain SMI1, active compounds read low 0.986 | locus YGR252W, strain gcn5, active compounds read low 0.981 | locus YHR013C, strain ard1, active compounds read low 0.886 | locus YHR027C, strain rpn1, active compounds read low 0.985 | locus YHR030C, strain SLT2, active compounds read low 0.997 and 0.983 | locus YHR079C, strain IRE1 (second series), active compounds read low 1.02 | locus YHR079C, strain IRE1, active compounds read low 0.938 | locus YHR094C, strain hxt1, active compounds read low 1.01 | locus YHR129C, strain ARP1, active compounds read low 1.01 | locus YHR142W, strain chs7, active compounds read low 0.943 | locus YHR200W, strain rpn10, active compounds read low 1.01 | locus YIL066C, strain RNR3, active compounds read low 1.01 | locus YIL073C, strain SPO22, active compounds read low 0.999 | locus YIL125W, strain kgd1, active compounds read low 0.998 | locus YIR030C, strain dcg1, active compounds read low 1.02 | locus YJL092W, strain hpr5, active compounds read low 0.977 | locus YJL095W, strain BCK1 (second series), active compounds read low 0.978 | locus YJL095W, strain BCK1, active compounds read low 1.04 and 0.967 | locus YJL115W, strain asf1, active compounds read low 0.966 | locus YJL129C, strain trk1, active compounds read low 0.939 | locus YJL134W, strain LCB3, active compounds read low 1 | locus YJL154C, strain vps35, active compounds read low 0.963 | locus YJL164C, strain tpk1, active compounds read low 0.965 | locus YJL166W, strain qcr8, active compounds read low 0.979 | locus YJL168C, strain set2, active compounds read low 1.02 | locus YJL187C, strain SWE1 (second series), active compounds read low 1.04 | locus YJL187C, strain SWE1, active compounds read low 0.986 | locus YJR043C, strain POL32, active compounds read low 1.04 | locus YJR066W, strain TOR1, active compounds read low 0.87
